Unmarked numbers belong to inactive results. How the calls were made is not given here.

As usually defined, the inhibition is the percentage by which the read-out fell short of the control.

For this assay, the target named is Pantothenate synthetase (Mycobacterium tuberculosis (strain ATCC 25618 / H37Rv)) (UniProt P9WIL5). The experiment in a line: Recombinant Mtb pantothenate synthetase (PanC) inhibitors, coupled enzyme, confirmatory (AID 375).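 Further: 0% = full reaction with vehicle and 100% = no enzyme background.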 The conditions noted are these: coupled enzyme assay; at 10 µM, hits give high values.
Pantothenate synthetase (Mycobacterium tuberculosis (strain ATCC 25618 / H37Rv)), sequence (P9WIL5 whole entry, looked up): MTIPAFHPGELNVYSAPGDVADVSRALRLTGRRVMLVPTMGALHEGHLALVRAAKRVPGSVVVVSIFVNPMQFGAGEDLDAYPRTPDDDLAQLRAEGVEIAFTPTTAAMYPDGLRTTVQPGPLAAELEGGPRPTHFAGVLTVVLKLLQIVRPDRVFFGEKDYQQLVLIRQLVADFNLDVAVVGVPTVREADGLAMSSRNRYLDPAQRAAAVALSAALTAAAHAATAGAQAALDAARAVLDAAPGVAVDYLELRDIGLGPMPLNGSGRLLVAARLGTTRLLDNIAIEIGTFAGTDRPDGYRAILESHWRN
In the case of `COC(=O)c1[nH]c2c(c1C)C(=O)CC(c1cc(OC)ccc1OC)C2` (stereo not given), the inhibition was 0%. For `CCCNC(=O)c1c(N)n(-c2cc(OC)cc(OC)c2)c2nc3ccccc3nc12`, the inhibition is 8%. Consider `CN(C(=O)c1ccccc1Cl)c1ccccc1`, for which the inhibition was 2%. On to `O=S(=O)(NCc1ccc(Cl)cc1)c1cnc[nH]1`, for which the inhibition is 0%. Take `Cn1cccc1Cc1nnc(SCC(=O)Nc2ccc(F)cc2)n1-c1ccc(F)cc1`: the inhibition is 4%.

Source of the values: PubChem BioAssay.
